Source: the supplement of paper PMC11732987, “Enantioselective OTUD7B fragment discovery through chemoproteomics screening and high-throughput optimisation” (Communications Chemistry, 2025)

What was measured:
Experiment in all cases: log2 ratio of Biotin-Ahx-Ub-VS probe labelling (fragment/DMSO); higher = less target engagement (more negative = stronger competition), active = hit call of the paper (q ≤ 0.05, log2 ratio ≤ -1)
Settings in all cases: compound concentration: 200 uM; treatment time: 3 h
USP42 = target: T1, USP42 (UniProt Q9H9J4)
T1 sequence (whole entry): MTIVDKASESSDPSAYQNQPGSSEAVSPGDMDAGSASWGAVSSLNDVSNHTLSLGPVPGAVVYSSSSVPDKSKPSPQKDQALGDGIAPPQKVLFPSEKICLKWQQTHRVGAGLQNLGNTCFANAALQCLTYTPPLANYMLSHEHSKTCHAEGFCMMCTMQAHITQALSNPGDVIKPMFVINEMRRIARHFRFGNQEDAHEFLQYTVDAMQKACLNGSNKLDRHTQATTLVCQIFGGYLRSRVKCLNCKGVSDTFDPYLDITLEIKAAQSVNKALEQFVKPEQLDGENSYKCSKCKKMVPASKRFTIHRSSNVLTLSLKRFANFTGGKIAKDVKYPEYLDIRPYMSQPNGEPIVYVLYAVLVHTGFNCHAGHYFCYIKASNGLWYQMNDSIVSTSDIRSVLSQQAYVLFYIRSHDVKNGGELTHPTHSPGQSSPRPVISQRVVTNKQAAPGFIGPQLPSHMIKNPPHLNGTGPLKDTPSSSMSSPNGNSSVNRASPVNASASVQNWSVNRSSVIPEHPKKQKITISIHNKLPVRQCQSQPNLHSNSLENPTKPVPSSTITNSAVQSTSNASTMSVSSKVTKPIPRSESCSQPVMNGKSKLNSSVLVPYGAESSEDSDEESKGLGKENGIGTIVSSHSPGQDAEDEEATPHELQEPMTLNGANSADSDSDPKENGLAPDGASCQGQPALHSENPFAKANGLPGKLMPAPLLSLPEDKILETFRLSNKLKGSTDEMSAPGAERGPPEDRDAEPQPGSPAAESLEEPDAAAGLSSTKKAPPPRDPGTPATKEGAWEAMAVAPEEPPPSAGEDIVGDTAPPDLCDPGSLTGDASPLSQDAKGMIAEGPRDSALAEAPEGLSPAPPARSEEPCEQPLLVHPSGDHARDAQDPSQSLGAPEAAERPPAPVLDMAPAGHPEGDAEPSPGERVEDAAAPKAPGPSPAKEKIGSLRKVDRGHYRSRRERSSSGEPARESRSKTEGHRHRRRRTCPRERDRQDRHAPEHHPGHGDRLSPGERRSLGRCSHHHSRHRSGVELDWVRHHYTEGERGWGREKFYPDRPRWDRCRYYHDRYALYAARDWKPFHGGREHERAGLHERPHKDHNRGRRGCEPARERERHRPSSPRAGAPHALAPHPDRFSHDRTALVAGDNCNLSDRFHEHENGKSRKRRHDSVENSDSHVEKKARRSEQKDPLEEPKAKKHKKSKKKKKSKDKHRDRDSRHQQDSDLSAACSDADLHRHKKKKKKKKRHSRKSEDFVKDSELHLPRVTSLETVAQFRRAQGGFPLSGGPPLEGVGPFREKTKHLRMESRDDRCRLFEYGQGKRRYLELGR
Procedure, shortened: (§1)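 Labelling with Biotin-Ahx-Ub-VS (0.5 µM final, 1 h) followed a 3 h triplicate treatment of HEK293T lysate (495 µg per sample, Tris/CHAPS/IGEPAL buffer with protease inhibitors) with fragment at 200 µM or vehicle. Labelled DUBs were NeutrAvidin-enriched, digested with LysC and trypsin, and run by diaPASEF LC-MS/MS. The values, average log2 fragment/vehicle ratios by unpaired t-test, come from global-median-normalised Spectronaut label-free quantities. Proteins with ≥2 unique peptides were used.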

USP46 = USP46 (UniProt P62068)
Procedure, shortened: as §1

USP47 = target: T2, USP47 (UniProt Q96K76)
T2 sequence (whole entry): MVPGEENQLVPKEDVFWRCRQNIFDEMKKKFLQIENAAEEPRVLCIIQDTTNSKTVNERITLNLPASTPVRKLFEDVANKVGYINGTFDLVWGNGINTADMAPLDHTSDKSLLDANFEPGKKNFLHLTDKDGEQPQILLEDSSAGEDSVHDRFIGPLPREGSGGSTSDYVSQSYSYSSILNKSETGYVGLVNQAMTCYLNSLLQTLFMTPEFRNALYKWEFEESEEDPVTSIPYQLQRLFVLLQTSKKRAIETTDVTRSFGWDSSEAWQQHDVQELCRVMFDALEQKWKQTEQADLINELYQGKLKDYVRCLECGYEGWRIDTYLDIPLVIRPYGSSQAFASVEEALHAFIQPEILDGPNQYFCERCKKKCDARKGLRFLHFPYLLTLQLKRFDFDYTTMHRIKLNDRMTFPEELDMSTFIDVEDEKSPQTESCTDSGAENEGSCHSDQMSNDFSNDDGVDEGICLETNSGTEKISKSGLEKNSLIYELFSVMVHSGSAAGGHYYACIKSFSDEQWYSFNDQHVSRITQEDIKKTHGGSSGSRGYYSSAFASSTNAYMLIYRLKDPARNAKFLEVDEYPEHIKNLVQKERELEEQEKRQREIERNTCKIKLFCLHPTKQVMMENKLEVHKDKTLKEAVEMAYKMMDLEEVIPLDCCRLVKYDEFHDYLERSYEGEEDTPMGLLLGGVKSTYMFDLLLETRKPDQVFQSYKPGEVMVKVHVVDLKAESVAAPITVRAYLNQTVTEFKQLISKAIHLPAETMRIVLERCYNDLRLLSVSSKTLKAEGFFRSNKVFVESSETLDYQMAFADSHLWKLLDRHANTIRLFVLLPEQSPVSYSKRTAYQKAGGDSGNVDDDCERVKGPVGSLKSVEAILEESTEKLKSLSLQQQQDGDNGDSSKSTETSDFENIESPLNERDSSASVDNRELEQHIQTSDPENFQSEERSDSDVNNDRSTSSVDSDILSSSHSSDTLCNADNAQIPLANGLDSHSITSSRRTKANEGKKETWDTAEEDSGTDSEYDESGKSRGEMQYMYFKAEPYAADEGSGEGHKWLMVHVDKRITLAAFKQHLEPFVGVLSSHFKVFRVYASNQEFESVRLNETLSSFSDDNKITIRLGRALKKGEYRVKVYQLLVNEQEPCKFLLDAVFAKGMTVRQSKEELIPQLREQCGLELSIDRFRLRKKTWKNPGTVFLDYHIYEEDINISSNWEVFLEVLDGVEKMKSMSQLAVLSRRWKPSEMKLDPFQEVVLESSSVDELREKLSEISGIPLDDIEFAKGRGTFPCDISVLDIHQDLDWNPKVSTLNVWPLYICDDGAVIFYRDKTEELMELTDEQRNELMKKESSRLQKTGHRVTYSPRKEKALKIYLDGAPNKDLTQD
Procedure, shortened: as §1

USP48 = target: T3, USP48 (UniProt Q86UV5)
T3 sequence (whole entry): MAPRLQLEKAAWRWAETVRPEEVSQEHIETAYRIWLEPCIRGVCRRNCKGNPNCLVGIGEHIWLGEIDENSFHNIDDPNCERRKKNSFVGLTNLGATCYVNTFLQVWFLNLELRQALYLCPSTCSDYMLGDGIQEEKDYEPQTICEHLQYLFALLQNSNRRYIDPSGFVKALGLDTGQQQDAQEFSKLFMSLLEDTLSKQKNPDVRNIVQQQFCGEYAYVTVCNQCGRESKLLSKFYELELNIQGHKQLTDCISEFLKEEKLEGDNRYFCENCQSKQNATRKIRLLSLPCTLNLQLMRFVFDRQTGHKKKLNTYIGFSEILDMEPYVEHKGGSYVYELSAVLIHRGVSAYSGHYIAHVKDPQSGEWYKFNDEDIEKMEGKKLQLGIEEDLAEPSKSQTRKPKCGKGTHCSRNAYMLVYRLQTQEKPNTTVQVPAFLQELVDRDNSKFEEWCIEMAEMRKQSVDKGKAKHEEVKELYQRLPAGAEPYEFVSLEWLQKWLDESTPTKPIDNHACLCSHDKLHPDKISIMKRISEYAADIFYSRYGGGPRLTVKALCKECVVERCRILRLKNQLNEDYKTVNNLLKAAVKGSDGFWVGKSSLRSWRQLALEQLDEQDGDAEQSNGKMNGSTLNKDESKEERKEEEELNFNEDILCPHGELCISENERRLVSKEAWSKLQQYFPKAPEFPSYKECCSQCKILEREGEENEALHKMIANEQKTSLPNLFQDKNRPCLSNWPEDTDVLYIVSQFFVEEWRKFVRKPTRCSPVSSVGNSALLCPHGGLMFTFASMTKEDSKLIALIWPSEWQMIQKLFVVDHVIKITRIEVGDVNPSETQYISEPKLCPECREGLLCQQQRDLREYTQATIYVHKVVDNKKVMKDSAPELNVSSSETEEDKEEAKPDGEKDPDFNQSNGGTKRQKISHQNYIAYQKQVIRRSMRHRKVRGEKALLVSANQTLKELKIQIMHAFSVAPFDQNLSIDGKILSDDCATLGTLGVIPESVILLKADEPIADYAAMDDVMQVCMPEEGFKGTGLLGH
Procedure, shortened: as §1

USP5 = target: T4, USP5 (UniProt P45974)
T4 sequence (whole entry): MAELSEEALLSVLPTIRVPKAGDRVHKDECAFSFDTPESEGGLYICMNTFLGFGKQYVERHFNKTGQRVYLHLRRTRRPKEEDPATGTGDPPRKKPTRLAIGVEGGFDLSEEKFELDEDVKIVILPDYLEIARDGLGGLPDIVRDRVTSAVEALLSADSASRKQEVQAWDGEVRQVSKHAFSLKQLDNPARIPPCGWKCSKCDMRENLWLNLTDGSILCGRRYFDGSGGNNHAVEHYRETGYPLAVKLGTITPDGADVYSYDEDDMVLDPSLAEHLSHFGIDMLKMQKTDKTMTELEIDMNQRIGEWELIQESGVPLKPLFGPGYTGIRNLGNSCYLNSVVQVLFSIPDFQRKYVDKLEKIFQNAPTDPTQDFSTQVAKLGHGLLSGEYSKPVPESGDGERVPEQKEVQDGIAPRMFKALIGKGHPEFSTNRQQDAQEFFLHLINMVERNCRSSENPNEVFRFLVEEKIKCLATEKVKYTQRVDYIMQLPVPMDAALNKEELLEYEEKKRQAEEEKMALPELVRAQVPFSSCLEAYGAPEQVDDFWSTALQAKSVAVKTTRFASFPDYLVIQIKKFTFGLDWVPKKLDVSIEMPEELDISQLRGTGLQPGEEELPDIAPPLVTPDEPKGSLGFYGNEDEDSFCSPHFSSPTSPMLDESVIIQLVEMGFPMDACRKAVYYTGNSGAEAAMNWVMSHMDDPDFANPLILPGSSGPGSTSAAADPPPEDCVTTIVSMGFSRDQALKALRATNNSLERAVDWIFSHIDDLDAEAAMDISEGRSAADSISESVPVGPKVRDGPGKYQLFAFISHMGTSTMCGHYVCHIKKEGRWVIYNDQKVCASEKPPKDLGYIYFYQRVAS
Procedure, shortened: as §1

USP54 = USP54 (UniProt Q70EL1)
Procedure, shortened: as §1

USP7 = USP7 (UniProt Q93009)
Procedure, shortened: as §1

USP8 = target: T5, USP8 (UniProt P40818)
T5 sequence (whole entry): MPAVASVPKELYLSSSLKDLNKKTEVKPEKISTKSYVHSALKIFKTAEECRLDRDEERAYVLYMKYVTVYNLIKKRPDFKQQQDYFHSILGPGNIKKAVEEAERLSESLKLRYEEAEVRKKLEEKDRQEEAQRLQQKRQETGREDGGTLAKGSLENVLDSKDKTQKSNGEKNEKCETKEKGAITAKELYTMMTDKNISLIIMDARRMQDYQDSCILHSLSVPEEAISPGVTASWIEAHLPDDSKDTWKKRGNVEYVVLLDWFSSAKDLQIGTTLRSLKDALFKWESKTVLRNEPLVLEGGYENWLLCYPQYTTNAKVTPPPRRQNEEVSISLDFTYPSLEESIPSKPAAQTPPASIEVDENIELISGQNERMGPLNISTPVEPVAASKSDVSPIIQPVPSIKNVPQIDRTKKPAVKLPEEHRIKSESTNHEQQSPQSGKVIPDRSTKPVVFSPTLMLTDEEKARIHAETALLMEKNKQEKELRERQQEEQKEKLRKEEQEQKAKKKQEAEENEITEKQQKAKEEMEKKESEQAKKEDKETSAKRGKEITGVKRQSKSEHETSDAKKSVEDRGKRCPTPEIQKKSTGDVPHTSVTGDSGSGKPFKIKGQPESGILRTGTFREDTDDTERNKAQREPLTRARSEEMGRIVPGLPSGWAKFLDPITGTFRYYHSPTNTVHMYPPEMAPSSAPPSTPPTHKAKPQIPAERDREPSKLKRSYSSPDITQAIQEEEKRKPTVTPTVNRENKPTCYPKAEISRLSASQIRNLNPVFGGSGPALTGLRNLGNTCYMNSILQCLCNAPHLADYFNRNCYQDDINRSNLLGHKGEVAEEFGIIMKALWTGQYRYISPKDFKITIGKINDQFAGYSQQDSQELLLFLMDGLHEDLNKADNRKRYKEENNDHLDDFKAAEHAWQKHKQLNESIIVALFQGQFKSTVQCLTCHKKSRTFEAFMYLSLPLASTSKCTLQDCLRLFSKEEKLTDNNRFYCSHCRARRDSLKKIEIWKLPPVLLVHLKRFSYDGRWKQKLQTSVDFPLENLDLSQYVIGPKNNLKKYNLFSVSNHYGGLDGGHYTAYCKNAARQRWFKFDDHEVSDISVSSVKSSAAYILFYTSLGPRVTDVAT
Procedure, shortened: as §1

USP9X = USP9X (UniProt Q93008)
Procedure, shortened: as §1

UniProt O00487 = target: UniProt O00487
Procedure, shortened: as §1

Measured: log2 ratio of Biotin-Ahx-Ub-VS probe labelling

UniProt O00487, sequence (O00487 whole entry): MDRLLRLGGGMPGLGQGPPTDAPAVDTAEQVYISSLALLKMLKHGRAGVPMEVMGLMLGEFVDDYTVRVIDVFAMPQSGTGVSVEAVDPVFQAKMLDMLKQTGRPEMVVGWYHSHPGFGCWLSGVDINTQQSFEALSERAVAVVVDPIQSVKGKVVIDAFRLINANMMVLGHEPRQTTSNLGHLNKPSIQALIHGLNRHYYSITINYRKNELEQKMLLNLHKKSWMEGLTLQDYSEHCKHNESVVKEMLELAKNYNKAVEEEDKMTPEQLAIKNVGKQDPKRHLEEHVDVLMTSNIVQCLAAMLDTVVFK
USP46, sequence (P62068 whole entry): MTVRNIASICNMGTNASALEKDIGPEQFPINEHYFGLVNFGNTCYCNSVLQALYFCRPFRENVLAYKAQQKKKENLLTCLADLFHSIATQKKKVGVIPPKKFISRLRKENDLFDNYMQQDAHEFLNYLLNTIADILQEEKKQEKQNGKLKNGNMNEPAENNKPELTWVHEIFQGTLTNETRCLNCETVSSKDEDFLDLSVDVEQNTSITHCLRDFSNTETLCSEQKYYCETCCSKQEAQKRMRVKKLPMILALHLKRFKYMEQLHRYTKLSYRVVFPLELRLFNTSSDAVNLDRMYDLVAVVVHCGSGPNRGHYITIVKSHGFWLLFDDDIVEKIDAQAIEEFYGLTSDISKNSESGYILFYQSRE
USP9X, sequence (Q93008 whole entry): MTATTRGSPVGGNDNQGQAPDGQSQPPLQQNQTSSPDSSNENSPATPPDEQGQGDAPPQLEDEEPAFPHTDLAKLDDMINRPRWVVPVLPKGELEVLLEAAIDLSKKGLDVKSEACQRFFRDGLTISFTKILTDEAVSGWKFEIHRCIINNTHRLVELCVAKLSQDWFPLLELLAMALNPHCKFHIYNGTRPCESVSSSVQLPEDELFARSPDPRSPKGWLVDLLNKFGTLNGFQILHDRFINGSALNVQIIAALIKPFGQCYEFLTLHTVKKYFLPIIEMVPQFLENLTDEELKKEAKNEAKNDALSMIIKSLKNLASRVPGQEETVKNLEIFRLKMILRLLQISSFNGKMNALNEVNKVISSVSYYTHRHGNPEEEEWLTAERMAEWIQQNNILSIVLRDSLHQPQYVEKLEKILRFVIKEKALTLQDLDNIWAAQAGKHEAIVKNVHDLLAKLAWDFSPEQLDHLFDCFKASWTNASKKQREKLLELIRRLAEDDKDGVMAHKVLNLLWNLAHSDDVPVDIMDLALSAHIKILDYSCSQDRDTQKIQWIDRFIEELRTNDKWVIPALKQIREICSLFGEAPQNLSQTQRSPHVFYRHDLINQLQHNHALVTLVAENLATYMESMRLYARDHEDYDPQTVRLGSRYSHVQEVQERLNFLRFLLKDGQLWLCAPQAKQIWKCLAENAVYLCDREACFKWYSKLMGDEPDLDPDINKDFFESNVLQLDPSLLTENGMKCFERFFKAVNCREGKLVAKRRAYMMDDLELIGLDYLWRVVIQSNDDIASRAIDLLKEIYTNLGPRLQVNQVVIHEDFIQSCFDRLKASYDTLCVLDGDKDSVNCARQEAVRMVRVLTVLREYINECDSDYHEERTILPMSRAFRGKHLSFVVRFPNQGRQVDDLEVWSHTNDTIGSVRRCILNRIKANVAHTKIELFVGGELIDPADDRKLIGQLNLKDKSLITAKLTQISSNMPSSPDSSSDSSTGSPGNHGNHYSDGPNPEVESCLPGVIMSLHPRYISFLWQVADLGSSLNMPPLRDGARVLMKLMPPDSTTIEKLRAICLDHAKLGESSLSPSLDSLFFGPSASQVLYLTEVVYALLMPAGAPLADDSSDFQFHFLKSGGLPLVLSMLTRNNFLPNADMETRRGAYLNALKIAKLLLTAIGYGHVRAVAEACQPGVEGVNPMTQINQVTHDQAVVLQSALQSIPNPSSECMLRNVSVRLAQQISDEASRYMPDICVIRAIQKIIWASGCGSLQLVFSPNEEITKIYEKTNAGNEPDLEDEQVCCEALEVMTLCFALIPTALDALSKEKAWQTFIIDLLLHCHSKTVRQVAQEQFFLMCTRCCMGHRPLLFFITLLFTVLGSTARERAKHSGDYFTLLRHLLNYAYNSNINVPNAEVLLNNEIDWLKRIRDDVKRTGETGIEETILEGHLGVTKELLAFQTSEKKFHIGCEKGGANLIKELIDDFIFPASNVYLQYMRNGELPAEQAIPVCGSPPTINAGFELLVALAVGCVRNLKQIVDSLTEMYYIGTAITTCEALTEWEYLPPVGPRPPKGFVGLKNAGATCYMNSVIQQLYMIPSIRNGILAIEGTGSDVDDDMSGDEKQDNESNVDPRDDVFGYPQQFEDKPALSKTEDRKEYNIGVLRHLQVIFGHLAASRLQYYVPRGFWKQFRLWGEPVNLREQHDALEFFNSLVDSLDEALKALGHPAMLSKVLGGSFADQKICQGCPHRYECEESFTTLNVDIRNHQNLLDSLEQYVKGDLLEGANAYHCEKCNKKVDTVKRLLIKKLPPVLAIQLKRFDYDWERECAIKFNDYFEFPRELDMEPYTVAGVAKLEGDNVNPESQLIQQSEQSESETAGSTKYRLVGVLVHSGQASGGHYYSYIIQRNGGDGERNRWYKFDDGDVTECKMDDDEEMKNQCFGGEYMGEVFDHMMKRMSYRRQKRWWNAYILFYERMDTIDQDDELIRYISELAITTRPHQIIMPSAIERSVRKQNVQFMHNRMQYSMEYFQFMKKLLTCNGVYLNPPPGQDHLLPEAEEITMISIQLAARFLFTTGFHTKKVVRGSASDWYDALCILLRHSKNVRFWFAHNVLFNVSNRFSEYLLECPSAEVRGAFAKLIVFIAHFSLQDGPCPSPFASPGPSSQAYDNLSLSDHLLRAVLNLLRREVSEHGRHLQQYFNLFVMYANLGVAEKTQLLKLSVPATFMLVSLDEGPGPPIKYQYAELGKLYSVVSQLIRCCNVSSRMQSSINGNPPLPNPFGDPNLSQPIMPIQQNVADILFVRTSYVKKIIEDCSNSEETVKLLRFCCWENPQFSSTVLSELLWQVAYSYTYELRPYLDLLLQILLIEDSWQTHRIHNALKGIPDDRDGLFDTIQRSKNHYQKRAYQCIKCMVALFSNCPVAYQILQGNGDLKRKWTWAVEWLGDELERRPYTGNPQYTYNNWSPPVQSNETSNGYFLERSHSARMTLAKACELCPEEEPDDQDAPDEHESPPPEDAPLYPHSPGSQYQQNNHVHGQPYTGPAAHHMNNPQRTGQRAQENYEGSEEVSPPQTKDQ
USP7, sequence (Q93009 whole entry, looked up): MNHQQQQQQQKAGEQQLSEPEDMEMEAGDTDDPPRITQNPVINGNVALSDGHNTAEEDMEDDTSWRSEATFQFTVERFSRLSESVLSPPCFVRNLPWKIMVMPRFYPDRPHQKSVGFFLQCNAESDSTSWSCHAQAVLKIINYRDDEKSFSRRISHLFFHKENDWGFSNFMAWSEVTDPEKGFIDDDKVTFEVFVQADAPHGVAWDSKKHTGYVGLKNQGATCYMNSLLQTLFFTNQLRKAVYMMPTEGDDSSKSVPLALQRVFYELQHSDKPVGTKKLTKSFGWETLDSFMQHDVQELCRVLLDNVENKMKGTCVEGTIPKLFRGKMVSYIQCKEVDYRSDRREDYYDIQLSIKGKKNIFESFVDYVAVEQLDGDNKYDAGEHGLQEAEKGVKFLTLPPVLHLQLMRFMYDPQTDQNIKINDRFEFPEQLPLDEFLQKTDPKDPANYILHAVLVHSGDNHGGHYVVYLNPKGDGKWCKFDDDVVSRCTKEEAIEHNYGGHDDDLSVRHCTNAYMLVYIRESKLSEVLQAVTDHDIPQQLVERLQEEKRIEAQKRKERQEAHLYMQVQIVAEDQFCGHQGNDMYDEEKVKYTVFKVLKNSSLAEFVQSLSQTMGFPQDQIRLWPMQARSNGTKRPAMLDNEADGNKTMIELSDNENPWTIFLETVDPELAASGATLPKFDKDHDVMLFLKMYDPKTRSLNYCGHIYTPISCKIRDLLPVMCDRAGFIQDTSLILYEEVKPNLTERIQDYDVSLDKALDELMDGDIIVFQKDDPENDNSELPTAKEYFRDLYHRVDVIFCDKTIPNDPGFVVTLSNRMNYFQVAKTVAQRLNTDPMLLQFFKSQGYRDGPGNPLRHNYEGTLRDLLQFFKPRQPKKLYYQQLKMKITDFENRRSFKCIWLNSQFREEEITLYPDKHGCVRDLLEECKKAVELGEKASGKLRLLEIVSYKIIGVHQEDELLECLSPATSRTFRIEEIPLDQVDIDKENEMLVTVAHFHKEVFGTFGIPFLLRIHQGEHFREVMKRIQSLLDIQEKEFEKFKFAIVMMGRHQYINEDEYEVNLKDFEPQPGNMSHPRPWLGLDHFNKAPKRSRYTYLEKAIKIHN

CS(=O)(=O)c1ccc(NC(=O)CCl)cc1
inactive: USP42 0.0549 | USP46 0.119 | USP47 -0.0487 | USP48 -0.946 | USP5 0.0085 | USP54 0.431 | USP7 -0.156 | USP8 0.012 | USP9X -0.388 | UniProt O00487 -0.115
